The results in this text go back to PubChem BioAssay (Tox21).

Values without a mark were called inactive. Results filed as inconclusive are left out. The source made the active and inactive calls. Unless noted, calls follow the shape of the dose curve; as a rule, active = well fitted curve in the direction sought with a large enough effect in the repeat runs; inconclusive = weak or mixed curves; inactive = no such curve, though single readings can be large; an effect the other way counts as inactive or inconclusive.

Test [1] can be described thus: qHTS assay to identify small molecule antagonists of the estrogen related receptor (ERR) signaling pathway from Tox21 library - cell viability counter screen (AID 1224834). Also: nearly all actives have a fitted effect of over 30% in size. Also: potency is read from the fitted curve at half-maximal effect. The gist of the method:
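Multiplexed viability counter screen in ERR cells: 17.5 h compound exposure at 37 C, CellTiter-Fluor added, 30 min at 37 C/5% CO2, fluorescence read.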
Background: qHTS replaces the single test concentration by a dilution series.

A short description of test [2]: qHTS assay to identify small molecule agonists of the constitutive androstane receptor (CAR) signaling pathway - cell viability counter screen (AID 1224836). Also: nearly all actives have a fitted effect of over 45% in size. In outline:
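HepG2-CYP2B6-hCAR, 2500 cells/well, 4 h pre-incubation; cpd 15 conc + PK11195 0.75 uM final; 23 h, 37 C/5% CO2; CellTiter-Fluor, fluorescence.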

A short description of test [3]: qHTS assay to identify small molecule antagonists of the constitutive androstane receptor (CAR) signaling pathway - cell viability counter screen (AID 1224837). Also: nearly all actives have a fitted effect of over 45% in size. In outline: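 Read-out: CellTiter-Fluor fluorescence after 23 hr at 37 C/5% CO2. Cells: HepG2 double-stable for hCAR and CYP2B6-2.2kb. Compounds tested at 15 concentrations in the presence of CITCO, final concentration 50 nM.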

Test [4] in a line: qHTS assay to identify small molecule antagonists of the estrogen related receptor signaling pathway with the pleiotropic PPARgamma coactivator (PGC) from Tox21 10K library - cell viability counter screen (AID 1224840; active = well fitted cell-killing curve with a large enough effect in the repeat runs, not every such curve was filed as active; also: nearly all actives have a fitted effect of over 40% in size). In outline:
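Fluorescence read-out of CellTiter-Fluor viability reagent, added after cells had been exposed to compound in DMSO for 17.5 h at 37 C; 30 min development at 37 C/5% CO2. Cells: PGC/ERR line, 2,000/well.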

The target of test [5] is Thyrotropin receptor (Homo sapiens) (UniProt P16473). Nature of the test: qHTS assay to identify small molecule agonists of the thyroid stimulating hormone receptor (TSHR) signaling pathway (AID 1224843; calls by dose curve; also: nearly all actives have a fitted effect of over 45% in size). The gist of the method: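 Using 15 concentrations per compound in triplicate, cAMP production was monitored in TSHR-HEK293 cells after 30 min compound incubation at RT; HTRF reagents followed, with fluorescence intensity recorded after 1 h.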

Test [6] is described as follows: qHTS assay to identify small molecule agonists of the hypoxia (HIF-1) signaling pathway - cell viability counter screen (AID 1224844; calls by dose curve; also: nearly all actives have a fitted effect of over 50% in size; also: potency is read from the fitted curve at half-maximal effect). In outline: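 CellTiter-Glo luminescence read-out, 30 min RT, taken in the same wells as the beta-lactamase HRE reporter assay; HRE-bla ME-180 cells, 0.5% dialyzed FBS, 17 hr compound treatment at 37C, 5% CO2.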
Test [7] in a line: qHTS assay to identify small molecule agonists of H2AX (AID 1224845; active = well fitted activation curve with a large enough effect in the signal ratio in the repeat runs, not every such curve was filed as active; the % refers to the signal ratio). In outline: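 Wild-type CHO-K1 cells plated overnight, then exposed 3 hr at 37C to compounds at 15 concentrations (0.76% DMSO). Lysed, then HTRF anti-pH2AX(S139)-cryptate/anti-H2AX-d2 detection after 24 hr at room temperature; emissions 665 and 620 nm.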
Test [8] can be described thus: qHTS assay to identify small molecule agonists of H2AX - cell viability counter screen (AID 1224847; calls by dose curve; also: top concentration of the series differs between compounds; nearly all actives have a fitted effect of over 30% in size). In outline:
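Cells plated first: CHO-K1, 1000 per well in 10% FBS medium, incubated overnight at 37C. Then 15-point compound titration added (final DMSO 0.76%) for 3 hr. Finally CellTiter-Glo added and luminescence read.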

Test [9] can be described thus: qHTS RealTime-Glo MT Cell Viability Assay in HepG2 cells - 24 hour (AID 1224867). Also: nearly all actives have a fitted effect of over 50% in size. The gist of the method: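 Luminescence read-out: viable HepG2 cells reduce a prosubstrate to a NanoLuc substrate, giving a signal proportional to live cell number. Reads taken at 0, 8, 16, 24, 32 and 40 h of compound exposure at 37 C.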
Test [10] in a line: qHTS RealTime-Glo MT Cell Viability Assay in HEK293 cells - 32 hour (AID 1224868). Also: top concentration of the series differs between compounds; nearly all actives have a fitted effect of over 50% in size. The gist of the method: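 Nonlytic real-time viability readout: viable cells convert prosubstrate to NanoLuc substrate, giving luminescence proportional to live cell number. HEK293, 600 cells/well, compound added after 5 h, continuous culture at 37 C.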
The nature of test [11]: A CellTox Green Cytotoxicity Assay to monitor cytotoxicity in HEK293 cells - 0 hour (AID 1224869). Also: nearly all actives have a fitted effect of over 50% in size. The gist of the method:
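Read-out: fluorescence of a cell-impermeant cyanine dye staining DNA of dead cells, proportional to cytotoxicity. HEK293, 600 cells/well with reagent, compound (23 nL DMSO) added after 5 h; reads at 0, 8, 16, 24, 32, 40 h.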

Test [12] is described as follows: qHTS RealTime-Glo MT Cell Viability Assay in HepG2 cells - 40 hour (AID 1224870). Also: nearly all actives have a fitted effect of over 50% in size. In outline: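 HepG2 cells mixed with RealTime-Glo MT reagents (NanoLuc plus cell-permeant prosubstrate) were seeded at 600 cells/well, incubated 5 h at 37 C/5% CO2, then pinned with compounds in DMSO; nonlytic luminescence tracked viability during 40 h treatment.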
Test [13] deals with Nuclear receptor subfamily 1 group I member 3 (Homo sapiens) (UniProt Q14994). Nature of the test: qHTS assay to identify small molecule antagonists of the constitutive androstane receptor (CAR) signaling pathway (AID 1224838).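 Also: HepG2 cells stably expressing hCAR with CYP2B6 luciferase reporter stimulated by CITCO; nearly all actives have a fitted effect of over 40% in size.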 In outline: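 Read-out: ONE-Glo luciferase luminescence after 30 min at room temperature. HepG2-CYP2B6-hCAR double-stable cells, compounds in 15-point titration plus 50 nM CITCO final, 24 h at 37 C/5% CO2.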

Test [14] shares this target. Nature of the test: qHTS assay to identify small molecule agonists of the constitutive androstane receptor (CAR) signaling pathway (AID 1224839).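 Also: HepG2 cells stably carrying human CAR and a CYP2B6 luciferase reporter; nearly all actives have a fitted effect of over 15% in size.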 The gist of the method:
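HepG2-CYP2B6-hCAR cells, 2500/well, 4 h pre-incubation; compounds 15 conc.; PK11195 0.75 uM final; 24 h, 37 C/5% CO2; ONE-Glo luciferase read.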

The nature of test [15]: qHTS assay to identify small molecule antagonists of the estrogen related receptor signaling pathway with the pleiotropic PPARgamma coactivator (PGC) from Tox21 10K library (AID 1224841; call rule not given here; also: potency is read from the fitted curve at half-maximal effect). The gist of the method: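 Luminescence read-out (One-Glo luciferase reagent, 30 min at room temperature) from PGC/ERR cells exposed to DMSO-dissolved test compounds for 18 h at 37 C; cells, 2,000 per well, had been preincubated 6 h before compound transfer.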

Test [16] is described as follows: qHTS assay to identify small molecule agonists of the estrogen related receptor signaling pathway with the pleiotropic PPARgamma coactivator (PGC) from Tox21 10K library (AID 1224842). Also: nearly all actives have a fitted effect of over 15% in size. In outline:
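PGC/ERR reporter cells (NTP line) were seeded 2,000 per well, rested 6 h at 37 C/5% CO2, then pin-dosed with compounds in DMSO for 18 h at 37 C; luciferase read by One-Glo luminescence after 30 min at room temperature.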

Test [17] in a line: qHTS assay to identify small molecule antagonists of the estrogen related receptor (ERR) signaling pathway from Tox21 library (AID 1224848). Also: nearly all actives have a fitted effect of over 50% in size. Also: potency is read from the fitted curve at half-maximal effect. The gist of the method: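 Tox21 10K compounds in DMSO tested for ERR pathway antagonism in NTP's ERR cell line; 18 h, 37 C exposure; ONE-Glo luminescence.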
The nature of test [18]: qHTS assay to identify small molecule agonists of the estrogen related receptor (ERR) signaling pathway from Tox21 library (AID 1224849; calls by dose curve; also: nearly all actives have a fitted effect of over 15% in size). To be noted: ERR reporter cell line, ONE-Glo luciferase, 18 h; at 92.4 µM (top of the series) unless noted. The gist of the method: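 Luminescence readout (ONE-Glo, 30 min RT) after 18 h compound exposure at 37 C of NTP-supplied ERR reporter cells; cells were plated 6 h before compound addition by pin tool.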

Test [19] can be described thus: qHTS assay to identify small molecule agonists of the hypoxia (HIF-1) signaling pathway (AID 1224846; active = well fitted activation curve with a large enough effect in the signal ratio in the repeat runs, not every such curve was filed as active; the % refers to the signal ratio). In outline:
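Beta-lactamase FRET read-out (CCF4-AM substrate) from ME-180 cells carrying an HRE-driven bla reporter, after 17 hrs compound exposure at 37C/5% CO2. Cells were seeded at 2,000 per well in 0.5% dialyzed FBS medium and preincubated 5 hrs.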

Test [20] deals with Luciferin 4-monooxygenase (Photinus pyralis) (UniProt P08659). Put plainly: qHTS assay to identify small molecule inhibitors of firefly luciferase (AID 1224835). Also: nearly all actives have a fitted effect of over 25% in size. Also: potency is read from the fitted curve at half-maximal effect. In outline:
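Quantitative HTS format; KM concentrations of both substrates. Purified P. pyralis FLuc activity quantified from luminescence images.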
% is scaled to controls: 0 for no effect and ±100 for the full control effect.

Chain of Thyrotropin receptor (Homo sapiens) (P16473 whole entry, looked up): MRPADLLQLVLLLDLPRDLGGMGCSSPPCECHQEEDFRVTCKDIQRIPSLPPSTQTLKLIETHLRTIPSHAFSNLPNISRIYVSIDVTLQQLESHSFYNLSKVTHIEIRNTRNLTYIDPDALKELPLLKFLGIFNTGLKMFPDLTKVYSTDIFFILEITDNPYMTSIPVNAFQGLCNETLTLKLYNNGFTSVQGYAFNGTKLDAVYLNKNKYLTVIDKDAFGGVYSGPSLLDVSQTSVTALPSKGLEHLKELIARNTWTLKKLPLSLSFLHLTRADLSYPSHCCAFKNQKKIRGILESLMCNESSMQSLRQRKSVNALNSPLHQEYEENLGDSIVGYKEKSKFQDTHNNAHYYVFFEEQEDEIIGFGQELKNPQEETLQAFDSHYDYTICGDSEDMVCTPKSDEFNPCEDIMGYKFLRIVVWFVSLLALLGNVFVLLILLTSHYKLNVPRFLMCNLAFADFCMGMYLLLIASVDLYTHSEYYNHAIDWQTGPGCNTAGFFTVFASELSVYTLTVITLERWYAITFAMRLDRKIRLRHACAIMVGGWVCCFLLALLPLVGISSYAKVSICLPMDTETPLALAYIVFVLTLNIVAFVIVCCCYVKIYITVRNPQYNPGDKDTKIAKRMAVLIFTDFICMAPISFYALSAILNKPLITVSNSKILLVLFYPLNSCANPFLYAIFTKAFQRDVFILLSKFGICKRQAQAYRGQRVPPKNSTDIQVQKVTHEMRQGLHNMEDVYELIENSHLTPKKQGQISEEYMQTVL
Chain of Nuclear receptor subfamily 1 group I member 3 (Homo sapiens) (Q14994 whole entry, looked up): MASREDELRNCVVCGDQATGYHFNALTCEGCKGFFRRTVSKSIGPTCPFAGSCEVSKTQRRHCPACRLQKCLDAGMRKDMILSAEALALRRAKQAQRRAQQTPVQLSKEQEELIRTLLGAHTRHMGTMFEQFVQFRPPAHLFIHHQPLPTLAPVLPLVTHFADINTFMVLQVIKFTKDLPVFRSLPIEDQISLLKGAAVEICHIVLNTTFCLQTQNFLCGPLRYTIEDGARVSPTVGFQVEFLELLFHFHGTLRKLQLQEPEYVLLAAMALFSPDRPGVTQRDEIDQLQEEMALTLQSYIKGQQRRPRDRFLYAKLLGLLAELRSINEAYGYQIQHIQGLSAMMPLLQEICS
Chain of Luciferin 4-monooxygenase (Photinus pyralis) (P08659 whole entry, looked up): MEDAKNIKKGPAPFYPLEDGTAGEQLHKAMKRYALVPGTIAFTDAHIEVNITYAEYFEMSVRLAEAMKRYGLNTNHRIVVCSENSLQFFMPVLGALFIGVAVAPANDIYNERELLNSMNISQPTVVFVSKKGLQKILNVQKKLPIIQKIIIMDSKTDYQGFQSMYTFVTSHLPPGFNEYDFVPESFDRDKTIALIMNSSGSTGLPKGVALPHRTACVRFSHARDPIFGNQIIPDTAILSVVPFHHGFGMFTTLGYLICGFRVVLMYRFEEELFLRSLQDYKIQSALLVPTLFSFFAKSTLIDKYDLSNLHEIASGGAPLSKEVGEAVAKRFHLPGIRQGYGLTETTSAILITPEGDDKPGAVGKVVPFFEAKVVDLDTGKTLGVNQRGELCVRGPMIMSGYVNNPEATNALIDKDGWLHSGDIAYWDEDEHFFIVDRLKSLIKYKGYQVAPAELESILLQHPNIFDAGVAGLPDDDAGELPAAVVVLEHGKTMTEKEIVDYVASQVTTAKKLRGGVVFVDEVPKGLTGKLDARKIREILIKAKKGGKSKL

Consider `CC(C)(C)c1cc(C=O)cc(C(C)(C)C)c1O`, for which the Potency entry in [1], in [2], in [3], in test [4], in test [5] and in test [6] was “inactive” in each case. Moreover, the Potency entry in [7], in test [8], in [10], in test [11] and in [12] was “inactive” throughout. In addition, in test [9], the outcome was inactive.
On to `CC(=O)Oc1cccc2c1C(=O)c1c(OC(C)=O)cc(C(=O)O)cc1C2=O`, for which the Potency in [1] is 29.8 µM (active); in test [15], 21.1 µM (active); in [17], 23.7 µM (active). For the same compound, the Potency result in test [13], in test [14], in [4], in [16], in [5] and in test [6] was “inactive” each time. The Potency entry in [8], in [10], in test [11] and in test [12] was “inactive” each time. Further, the activity change, positive = activation in [18] was -46.2% [at 42.5 µM]. The result in test [9] was inactive.
Consider `CCCCOc1ccc(N)cc1`, for which the Potency entry in test [1], in test [2], in [3], in test [4], in test [15] and in test [5] was “inactive” throughout. For the same compound, the Potency result in [6], in [8], in test [17], in [10], in test [11] and in [12] was “inactive” in each case. Further, the compound was classed as inactive in test [19] and in [9]. For the same compound, the activity change, positive = activation in test [18] is 3.06%.
Take `FC(F)(Cl)C(F)(Cl)Cl`: the Potency result in test [1], in test [2], in test [13], in test [14], in test [4] and in test [5] was “inactive” throughout. The Potency result in test [6], in [7], in test [8], in test [10], in test [11] and in test [12] was “inactive” in each case.
On to `CC(=O)CC/C=C(\C)CC/C=C(\C)CC/C=C(\C)CCC=C(C)C`, for which the Potency result in test [1], in test [2], in test [3], in [4], in test [6] and in [7] was “inactive” throughout. Besides, the Potency entry in test [8] and in test [10] was “inactive” throughout. Besides, the compound was called inactive in test [19] and in test [9].
On to `O=[N+]([O-])c1ccc(Cl)cc1Cl`, for which the Potency entry in [20], in [2], in test [3], in test [13], in [14] and in test [4] was “inactive” each time. For the same compound, the Potency entry in [5], in test [6], in [7], in [10] and in test [12] was “inactive” in each case. For the same compound, the compound was classed as inactive in test [19] and in [9].
As for `OCC(O)c1ccccc1` (stereo not drawn), the Potency entry in [1], in test [2], in test [3], in [4], in test [5] and in test [7] was “inactive” each time. Moreover, the Potency entry in test [8], in [10] and in test [11] was “inactive” in each case. For the same compound, the Potency in test [6] is 38.9 µM (active). Further, the outcome in test [9] was inactive.
Turning to `O=C(O)c1cccnc1Nc1cccc(C(F)(F)F)c1`, the Potency in test [20] was 19.5 µM (active). Moreover, the Potency result in test [2], in [3], in [13], in test [4], in test [15] and in [16] was “inactive” each time. Also, the Potency entry in test [6], in test [7], in test [8], in [10], in test [11] and in test [12] was “inactive” throughout. The activity change, positive = activation in [18] was -25.2% [at 42.5 µM].
For `CC1=CC(=C(c2ccc(N)cc2)c2ccc(N)cc2)C=CC1=N`, in test [20], the activity change, negative = inhibition was -4.83% [at 10.5 µM]. Further, the viability change, negative = cytotoxic in test [2] is -5.57% [at 8.39 µM]. Also, the activity change, negative = cytotoxicity in test [3] was -13.7% [at 8.39 µM]; in test [6], -15.8% [at 6.97 µM]; in [9], -2.94% [at 6.97 µM]. Further, the activity, negative = inhibition in [13] is 3.44% [at 8.39 µM]. The activation in test [14] is -0.508% [at 8.39 µM]; in [16], -25.9% [at 8.39 µM]; in test [5], 3.86% [at 8.39 µM]; in test [19], 0.607% [at 7.01 µM]. Moreover, the Potency was 2.76 µM (active) in [15] and 2.19 µM (active) in test [17]. Further, in test [7], the activation (H2AX phosphorylation) is -3.22% [at 14 µM]. Further, in [18], the activity change, positive = activation was -47.7% [at 8.39 µM]. The cytotoxicity in test [11] is -6.03% [at 6.97 µM]. The activity change, negative = cytotoxic in test [12] was -1.71% [at 6.97 µM].
